This is an account of results in PubChem BioAssay.

As a reminder, the inhibition is the drop in the measured response relative to a control, in per cent.

Active and inactive are the calls of the source.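 Rule for the calls, unless noted: active = inhibition above 20% together with a positive visual image hit; inconclusive = visual image hit but inhibition not above 20%; inactive = no visual image hit.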

Experiment [1] in a line: inhibitors of TNFa-induced NFkB p65 translocation, primary screen, imaging, HUVEC, MLSMR starter and 10KST1 sets (AID 438).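 For inhibition: signal is the nuclear over cytoplasmic p65 intensity ratio per well.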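 Note: compound added about 3h40 before a 20 min TNFalpha stimulation.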 The note with it: HUVEC TNFa-induced p65 nuclear translocation; cell count: measured here: nuclei count (cytotoxicity indicator), at 2.08 µM; inhibition: at 2 µM, stronger effect = higher value, 0% TNFa-plus-vehicle, 100% no-TNFa wells.
Experiment [2] in a line: inhibitors of E-selectin induction by TNFa, primary screen, imaging, HUVEC, immunofluorescence, MLSMR starter and 10KST1 sets (AID 487;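 active = visually confirmed hit in the image check and inhibition above 20%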;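 for inhibition: signal is fraction of cell area covered by stained E-selectin grains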;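 for nuclei count: 100% = median nuclei count of all wells on the same plate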). The note with it: HUVEC TNFalpha-induced E-selectin immunofluorescence imaging, at 2 µM; inhibition: stronger effect = higher value; nuclei count: measured here: cell number, toxicity.
Experiment [3] can be described thus: DUSP6 inhibitors restoring Erk phosphorylation by chemical complementation, primary imaging in DUSP6-transfected HeLa (AID 609;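 active = compounds giving at least 50% inhibition in the cell-based MKP-3 phosphatase rescue imaging test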;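 for inhibition: phospho-Erk level distribution per well compared with pooled transfected vehicle control wells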). The note with it: HeLa MKP-3 transfected, phospho-Erk imaging KS statistic, at 10 µM, cells stimulated with TPA for 15 min.
Experiment [4] deals with Dual specificity protein phosphatase 6 (Homo sapiens) (UniProt Q16828). Described as above. The note with it: HeLa MKP-3 transfected, phospho-Erk imaging KS statistic; at 10 µM; stronger effect = higher value; cells stimulated with TPA for 15 min.
Experiment [5] addresses Voltage-gated potassium channel subunit beta-2 (Rattus norvegicus) (UniProt P62483). Nature of the experiment: KvBeta enzyme negative modulators, primary screen, biochemical, NADPH fluorescence (AID 622;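 active = fluorescence slope higher than the sample average by over 3 SD, cut at about -0.22 in these data, passing the limit was not always enough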;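 note: slope of raw intensity against log time taken from 70 to 1610 s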). The note with it: recombinant KvBeta, 4-cyanobenzaldehyde reduction, at 10 µM, stronger effect = higher value.
Experiment [6] shares this target. Nature of the experiment: KvBeta positive modulators, primary screen, biochemical, NADPH fluorescence (AID 623;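 active = NADPH fluorescence slope more negative than the mean of all samples by about 3 SD, 99.7% confidence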;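 note: fluorescence intensity change per second fitted from 20 to 320 s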). The note with it: Recombinant KvBeta, NADPH fluorescence decrease slope, 10 min; at 10 µM; stronger effect = lower value.
Experiment [7] addresses Alpha-2C adrenergic receptor (Homo sapiens) (UniProt P18825). Nature of the experiment: modulators of alpha2C/GIRK thallium flux, primary screen, cell-based, HEK293 alpha2C/GIRK1/2 (AID 624;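 active = fluorescence slope after compound addition differing from the mean of all screened samples at 99.7% confidence, in either direction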;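 note: slope of fluorescence ratio to pre-addition baseline per second over 15 to 24 s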). The note with it: thallium flux BTC fluorescence, at 10 µM, actives lie on both sides.
A short description of experiment [8]: inhibitors of Chlamydomonas gravitaxis, primary screen, whole organism, Chlamydomonas reinhardtii, WT vs cilia-less mutant, absorbance, 96-well (AID 463189;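 active = inhibition at or above 50% relative to wild type and mutant plate controls; inactive = inhibition below 50%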;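 note: 0% = wild type cc124 cells in DMSO and 100% = ciliumless bld1 mutant cells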). The note with it: OD600 absorbance, 2 days, at 10 µM, stronger effect = higher value.
Setting [9] is: measured here: cell density z-score.
Setting [10] is: measured here: nuclear c-Myc green intensity z-score.
The mark [11] stands for this setting: measured here: nuclear pErk red intensity z-score, stronger effect = higher value.

Alpha-2C adrenergic receptor (Homo sapiens), sequence (P18825 whole entry, looked up): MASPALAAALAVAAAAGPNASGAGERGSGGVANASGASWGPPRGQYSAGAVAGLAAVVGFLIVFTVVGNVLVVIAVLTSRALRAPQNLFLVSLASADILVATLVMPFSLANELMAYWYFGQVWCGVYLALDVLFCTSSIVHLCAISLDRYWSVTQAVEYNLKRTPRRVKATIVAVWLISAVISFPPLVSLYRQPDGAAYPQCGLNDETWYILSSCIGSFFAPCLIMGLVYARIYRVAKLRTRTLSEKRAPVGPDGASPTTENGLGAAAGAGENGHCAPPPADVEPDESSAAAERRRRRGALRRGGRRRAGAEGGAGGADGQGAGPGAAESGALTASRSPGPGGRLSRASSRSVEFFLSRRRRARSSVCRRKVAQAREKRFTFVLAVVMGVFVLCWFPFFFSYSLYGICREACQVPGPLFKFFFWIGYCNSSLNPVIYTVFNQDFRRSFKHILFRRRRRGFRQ
Voltage-gated potassium channel subunit beta-2 (Rattus norvegicus), sequence (P62483 whole entry, looked up): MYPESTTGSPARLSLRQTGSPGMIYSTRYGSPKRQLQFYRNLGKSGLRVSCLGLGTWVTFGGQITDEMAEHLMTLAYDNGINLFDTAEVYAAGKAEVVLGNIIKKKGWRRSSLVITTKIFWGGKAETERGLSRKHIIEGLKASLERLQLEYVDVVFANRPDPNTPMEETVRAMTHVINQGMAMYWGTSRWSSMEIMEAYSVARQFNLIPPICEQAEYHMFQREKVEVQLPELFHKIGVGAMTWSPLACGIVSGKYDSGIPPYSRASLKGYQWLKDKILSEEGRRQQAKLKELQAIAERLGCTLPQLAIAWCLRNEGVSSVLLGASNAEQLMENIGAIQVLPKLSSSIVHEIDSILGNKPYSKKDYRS
Dual specificity protein phosphatase 6 (Homo sapiens), sequence (Q16828 whole entry, looked up): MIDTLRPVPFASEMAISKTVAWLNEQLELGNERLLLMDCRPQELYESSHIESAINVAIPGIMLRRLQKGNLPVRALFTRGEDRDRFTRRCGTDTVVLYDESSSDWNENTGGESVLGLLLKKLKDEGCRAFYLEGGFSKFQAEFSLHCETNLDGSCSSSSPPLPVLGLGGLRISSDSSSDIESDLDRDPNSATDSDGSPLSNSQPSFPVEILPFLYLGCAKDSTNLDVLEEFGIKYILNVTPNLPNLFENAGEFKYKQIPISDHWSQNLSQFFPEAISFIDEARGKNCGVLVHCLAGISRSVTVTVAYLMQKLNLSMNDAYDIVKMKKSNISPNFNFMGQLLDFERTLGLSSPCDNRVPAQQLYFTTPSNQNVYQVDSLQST

As for `CCc1cc(=O)oc2c(CN3CCCC3)c(O)c(Cl)cc12`, the cell count in experiment [1] stood at 285. For the same molecule, the inhibition in experiment [1] is -8.8% (inactive); in experiment [2] it was -56.3% (inactive); in experiment [4], 21% (inactive); in experiment [8] it was -9.29% (inactive). Moreover, the nuclei count in experiment [2] is 98.8%. In addition, the z-score in experiment [3] (setting [9]) was 1.82; in experiment [3] (setting [10]), -0.243; in experiment [3] (setting [11]), -0.206. The fluorescence slope in experiment [5] is -0.247 (inactive). In experiment [6], the NADPH fluorescence slope is -3.3e-05 (inactive). For the same molecule, in experiment [7], the slope was 0.0046 (inactive).

Take `N#C/C(=N\O)c1nc(-c2ccccc2)cs1`: the cell count in experiment [1] stood at 302. Further, the inhibition was -1.9% (inactive) in experiment [1], -12.9% (inactive) in experiment [2], 1.75% (inactive) in experiment [4] and 2.16% (inactive) in experiment [8]. The nuclei count in experiment [2] came out at 149%. For the same molecule, the z-score was 0.00555 in experiment [3] (setting [9]), 1.35 in experiment [3] (setting [10]) and -0.606 in experiment [3] (setting [11]). The fluorescence slope in experiment [5] is -0.418 (inactive). Besides, the NADPH fluorescence slope in experiment [6] was -0.000175 (inactive). For the same molecule, the slope in experiment [7] was 0.00629 (inactive).

`CCC1CCCCN1c1nc(-c2cccc(OC)c2O)nc2ccccc12` (stereo unspecified): in experiment [1], the cell count stood at 322. Besides, the inhibition in experiment [1] is 0.9% (inactive); in experiment [2], -128% (inactive); in experiment [4], -8.76% (inactive); in experiment [8] it was 3.59% (inactive). Also, the nuclei count in experiment [2] was 154%. Also, the z-score is -0.599 in experiment [3] (setting [9]), 0.187 in experiment [3] (setting [10]) and 0.757 in experiment [3] (setting [11]). Moreover, in experiment [5], the fluorescence slope was -0.454 (inactive). The NADPH fluorescence slope in experiment [6] was -0.000132 (inactive). The slope in experiment [7] is 0.00525 (inactive).

On to `COc1ccc(N/C=C(\C#N)c2nc3ccccc3n2C)c(OC)c1`, for which the cell count in experiment [1] is 367. Moreover, the inhibition is -0.5% (inactive) in experiment [1], -18% (inactive) in experiment [2], 1.75% (inactive) in experiment [4] and 1.37% (inactive) in experiment [8]. Besides, in experiment [2], the nuclei count is 138%. Further, the z-score in experiment [3] (setting [9]) was -0.0541; in experiment [3] (setting [10]), -0.725; in experiment [3] (setting [11]) it was 2.53. Further, the fluorescence slope in experiment [5] was -0.426 (inactive). Further, in experiment [6], the NADPH fluorescence slope was -0.000158 (inactive). Further, the slope in experiment [7] was 0.00463 (inactive).

Turning to `COc1cccc(C2C(C(=O)c3cccs3)=C(O)C(=O)N2c2cc(C)on2)c1` (stereo unspecified), the cell count in experiment [1] was 316. For the same molecule, the inhibition in experiment [1] was -1.9% (inactive); in experiment [2] it was -91.3% (inactive); in experiment [4] it was -7.01% (inactive); in experiment [8], -2.3% (inactive). This molecule had a nuclei count in experiment [2] of 148%. For the same molecule, the z-score in experiment [3] (setting [9]) is -0.295; in experiment [3] (setting [10]) it was -1.2; in experiment [3] (setting [11]), 1.95. In addition, the fluorescence slope in experiment [5] is -0.427 (inactive). Moreover, in experiment [6], the NADPH fluorescence slope was -0.000129 (inactive). For the same molecule, in experiment [7], the slope was 0.00539 (inactive).

As to `CC(C)Cn1nc(NC(=O)C(C)(C)C)c2cc3ccccc3nc21`, the cell count in experiment [1] stood at 366. Further, the inhibition in experiment [1] was 1.4% (inactive); in experiment [2], -86.4% (inactive); in experiment [4], -5.26% (inactive); in experiment [8], -27.1% (inactive). In addition, in experiment [2], the nuclei count came to 160%. In addition, the z-score was -0.914 in experiment [3] (setting [9]), -0.417 in experiment [3] (setting [10]) and 1.07 in experiment [3] (setting [11]). The fluorescence slope in experiment [5] was -0.371 (inactive). The NADPH fluorescence slope in experiment [6] is -0.000242 (inactive). Also, in experiment [7], the slope was 0.00396 (inactive).

In the case of `N#Cc1nc(-c2ccccc2Cl)oc1N1CCCCC1`, the cell count in experiment [1] worked out at 419. Besides, the inhibition in experiment [1] is 6.4% (inactive); in experiment [2], -134% (inactive); in experiment [4], 20.2% (inactive); in experiment [8], 35.9% (inactive). Also, in experiment [2], the nuclei count turned out to be 150%. For the same molecule, the z-score in experiment [3] (setting [9]) was 1.98; in experiment [3] (setting [10]) it was -2.24; in experiment [3] (setting [11]), -0.968. Besides, the fluorescence slope in experiment [5] was -0.535 (inactive). In addition, the NADPH fluorescence slope in experiment [6] is -6.6e-05 (inactive). For the same molecule, the slope in experiment [7] is 0.00507 (inactive).

On to `Cc1ccccc1N1C(=O)C2ON(c3ccccc3)C(c3ccncc3)C2C1=O` (stereo unspecified), for which the cell count in experiment [1] turned out to be 337. In addition, the inhibition in experiment [1] was -2.8% (inactive); in experiment [2], -88.7% (inactive); in experiment [4], -12.3% (inactive); in experiment [8] it was -10.6% (inactive). Further, the nuclei count in experiment [2] turned out to be 156%. The z-score was -1.56 in experiment [3] (setting [9]), -0.511 in experiment [3] (setting [10]) and 0.414 in experiment [3] (setting [11]). Moreover, the fluorescence slope in experiment [5] was -0.445 (inactive). Moreover, the NADPH fluorescence slope in experiment [6] is -0.000127 (inactive). Also, the slope in experiment [7] is 0.00538 (inactive).

Turning to `O=C1CC(N(O)C2CC(=O)N(Cc3ccccc3)C2=O)C(=O)N1Cc1ccccc1` (stereo unspecified), the cell count in experiment [1] was found to be 269. In addition, the inhibition in experiment [1] is -16.2% (inactive); in experiment [2] it was -15% (inactive); in experiment [4], 3.5% (inactive); in experiment [8], 13.4% (inactive). This molecule showed a nuclei count in experiment [2] of 88.9%. The z-score is -0.0667 in experiment [3] (setting [9]), 1.6 in experiment [3] (setting [10]) and -0.253 in experiment [3] (setting [11]). Besides, in experiment [5], the fluorescence slope is -0.433 (inactive). Further, the NADPH fluorescence slope in experiment [6] is -5.6e-06 (inactive). Further, the slope in experiment [7] is 0.0039 (inactive).

For `COc1cccc(-c2nc(NCCN3CCOCC3)c3ccccc3n2)c1O`, the cell count in experiment [1] was found to be 355. For the same molecule, the inhibition in experiment [1] was -7.9% (inactive); in experiment [2] it was 21.8% (inactive); in experiment [4] it was 21% (inactive); in experiment [8] it was 95% (active). The molecule further had a nuclei count in experiment [2] of 164%. Besides, the values for the z-score in experiment [3] (setting [9]), in experiment [3] (setting [10]) and in experiment [3] (setting [11]) were -0.211, -0.437 and -0.66, respectively. In experiment [5], the fluorescence slope is -0.395 (inactive). In experiment [6], the NADPH fluorescence slope is -0.00024 (inactive). In experiment [7], the slope is 0.00346 (inactive).

For the molecule `CCOC(=O)c1cc2c(=O)n3ccccc3nc2n(Cc2ccccc2Cl)c1=N`, in experiment [1], the cell count worked out at 339. In addition, the inhibition in experiment [1] is 0.5% (inactive); in experiment [2], -3.3% (inactive); in experiment [4], -1.75% (inactive); in experiment [8], 12.4% (inactive). Besides, the nuclei count in experiment [2] was 161%. Also, the figures for the z-score in experiment [3] (setting [9]), in experiment [3] (setting [10]) and in experiment [3] (setting [11]) were -0.704, 0.973 and 1.09, respectively. The fluorescence slope in experiment [5] was -0.39 (inactive). In addition, in experiment [6], the NADPH fluorescence slope is -0.000121 (inactive). The slope in experiment [7] is 0.00529 (inactive).

For the molecule `CCOc1ccc(/C(O)=C2/C(=O)C(=O)N(c3nc(C)c(C)s3)C2c2ccco2)cc1` (stereo unspecified), the cell count in experiment [1] stood at 326. The inhibition in experiment [1] was 13.9% (inactive); in experiment [2], -54.1% (inactive); in experiment [4], -10.5% (inactive); in experiment [8], -2.1% (inactive). The molecule also displayed a nuclei count in experiment [2] of 106%. The z-score was -0.851 in experiment [3] (setting [9]), 0.684 in experiment [3] (setting [10]) and 1.89 in experiment [3] (setting [11]). Also, the fluorescence slope in experiment [5] is -0.39 (inactive). Moreover, the NADPH fluorescence slope in experiment [6] was -5.6e-05 (inactive). The slope in experiment [7] was 0.00508 (inactive).

On to `CC1(C)CC(=O)C2=C(C1)Oc1nc3ccccc3cc1C2C(C#N)C#N` (stereo unspecified), for which the cell count in experiment [1] was determined as 373. The inhibition was -3.7% (inactive) in experiment [1], -108% (inactive) in experiment [2], -12.3% (inactive) in experiment [4] and 26.7% (inactive) in experiment [8]. Further, in experiment [2], the nuclei count was found to be 134%. For the same molecule, the z-score in experiment [3] (setting [9]) was -0.147; in experiment [3] (setting [10]), -0.642; in experiment [3] (setting [11]), -1.04. Moreover, the fluorescence slope in experiment [5] was -0.414 (inactive). In experiment [6], the NADPH fluorescence slope was -0.000128 (inactive). The slope in experiment [7] was 0.00783 (inactive).
